# The supplement of paper PMC10849652
# The full data set covers some 7,900 targets. This sample favours those with a hit. About 0.6% of all pairs of compound and target were hits. Values without a mark were called inactive.
# Legend:
# Assay in all cases: log2 fold change, soluble protein after heating vs DMSO (PISA); higher = thermal stabilisation; K562 cells, 10 uM, 30 min; active = over 0.2 and 3.5 SD of the protein, either way, in both replicates (recomputed)
# [1] = compound: C1=CC=C(C=C1)[C@H](COC2=CC3=C(C=C2)NC(=O)N3)NC(=O)C4=CC=CN(C4=O)CC5=CC(=C(C=C5)F)F
# In short: (§1)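 K562 cells at 2×10^6 cells/mL were given 10 μM compound for 30 min. Aliquots then went through 3 min of heating across 48°C-58°C, were pooled, and were extracted in PBS with 0.5% NP-40 at 4°C, and the supernatant after 21,000xg for 90 min was quantified by TMTpro 16plex LC-MS/MS with channel sums equalised. Thermal stability relative to control samples, from duplicates, is given as log2 fold change.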
# [2] = compound: CC1=C(SC2=C1C(=N[C@H](C3=NN=C(N32)C)CC(=O)N)C4=CC=C(C=C4)Cl)C
# In short: as §1
# [3] = compound: CC1=C2C(=CC=C1)N=C(N(C2=O)C3=CC=CC=C3C)CN4C=NC5=C(N=CN=C54)N
# In short: as §1
# [4] = compound: Cc1sc2c(c1C)C(c1ccc(Cl)cc1)=N[C@@H](CC(=O)OC(C)(C)C)c1nnc(C)n1-2
# In short: as §1
# [5] = compound: c1ccc([C@@H]2C[C@H]2NC2CCNCC2)cc1
# In short: as §1
# UniProt Q92585, sequence (Q92585 whole entry, looked up): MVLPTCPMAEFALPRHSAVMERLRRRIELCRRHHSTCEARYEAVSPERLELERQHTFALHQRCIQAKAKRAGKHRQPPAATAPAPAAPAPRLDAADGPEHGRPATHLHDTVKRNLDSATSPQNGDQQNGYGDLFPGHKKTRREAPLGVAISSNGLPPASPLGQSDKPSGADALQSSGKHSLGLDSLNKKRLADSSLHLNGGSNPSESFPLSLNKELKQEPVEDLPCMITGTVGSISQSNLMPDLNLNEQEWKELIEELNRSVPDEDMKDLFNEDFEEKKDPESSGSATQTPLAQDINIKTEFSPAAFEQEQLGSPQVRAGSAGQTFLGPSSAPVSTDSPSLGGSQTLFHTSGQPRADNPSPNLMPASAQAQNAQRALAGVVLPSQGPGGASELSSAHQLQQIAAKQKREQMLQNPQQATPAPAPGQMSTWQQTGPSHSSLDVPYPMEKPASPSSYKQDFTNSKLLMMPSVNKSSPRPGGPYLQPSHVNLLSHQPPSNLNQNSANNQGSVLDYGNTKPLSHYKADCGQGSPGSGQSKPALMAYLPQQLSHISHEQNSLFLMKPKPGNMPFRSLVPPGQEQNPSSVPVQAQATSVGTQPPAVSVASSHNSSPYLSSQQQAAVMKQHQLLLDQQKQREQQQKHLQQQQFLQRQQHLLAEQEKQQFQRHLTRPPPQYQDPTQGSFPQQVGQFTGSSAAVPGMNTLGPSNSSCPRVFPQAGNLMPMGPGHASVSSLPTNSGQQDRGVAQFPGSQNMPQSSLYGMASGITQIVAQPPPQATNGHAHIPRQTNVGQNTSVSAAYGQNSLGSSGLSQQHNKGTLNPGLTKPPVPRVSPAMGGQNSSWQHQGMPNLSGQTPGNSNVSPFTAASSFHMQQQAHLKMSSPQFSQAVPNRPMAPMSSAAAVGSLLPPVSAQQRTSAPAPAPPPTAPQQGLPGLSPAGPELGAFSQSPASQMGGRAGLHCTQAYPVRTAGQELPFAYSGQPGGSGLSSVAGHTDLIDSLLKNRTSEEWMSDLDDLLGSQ
# UniProt Q9Y5V3, sequence (Q9Y5V3 whole entry, looked up): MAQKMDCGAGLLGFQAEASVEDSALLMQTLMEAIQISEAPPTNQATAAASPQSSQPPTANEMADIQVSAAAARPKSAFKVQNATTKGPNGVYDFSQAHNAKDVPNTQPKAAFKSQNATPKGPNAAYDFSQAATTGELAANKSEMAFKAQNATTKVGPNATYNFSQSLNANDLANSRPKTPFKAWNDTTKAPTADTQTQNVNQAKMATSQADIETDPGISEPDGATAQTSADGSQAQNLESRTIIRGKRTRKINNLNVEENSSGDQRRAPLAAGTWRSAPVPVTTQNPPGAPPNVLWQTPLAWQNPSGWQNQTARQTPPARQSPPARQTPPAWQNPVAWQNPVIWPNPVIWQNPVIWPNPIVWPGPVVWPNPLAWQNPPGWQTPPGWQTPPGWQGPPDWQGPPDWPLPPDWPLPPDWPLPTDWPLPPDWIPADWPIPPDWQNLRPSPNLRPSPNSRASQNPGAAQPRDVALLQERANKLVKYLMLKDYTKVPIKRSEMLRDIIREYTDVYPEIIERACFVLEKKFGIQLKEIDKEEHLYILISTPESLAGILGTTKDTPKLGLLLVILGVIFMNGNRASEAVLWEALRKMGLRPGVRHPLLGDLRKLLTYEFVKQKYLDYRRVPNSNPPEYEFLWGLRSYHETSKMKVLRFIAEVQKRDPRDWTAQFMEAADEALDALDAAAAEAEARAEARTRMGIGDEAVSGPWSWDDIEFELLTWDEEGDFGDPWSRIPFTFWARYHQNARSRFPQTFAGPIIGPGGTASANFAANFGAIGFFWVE
# UniProt P08514, sequence (P08514 whole entry, looked up): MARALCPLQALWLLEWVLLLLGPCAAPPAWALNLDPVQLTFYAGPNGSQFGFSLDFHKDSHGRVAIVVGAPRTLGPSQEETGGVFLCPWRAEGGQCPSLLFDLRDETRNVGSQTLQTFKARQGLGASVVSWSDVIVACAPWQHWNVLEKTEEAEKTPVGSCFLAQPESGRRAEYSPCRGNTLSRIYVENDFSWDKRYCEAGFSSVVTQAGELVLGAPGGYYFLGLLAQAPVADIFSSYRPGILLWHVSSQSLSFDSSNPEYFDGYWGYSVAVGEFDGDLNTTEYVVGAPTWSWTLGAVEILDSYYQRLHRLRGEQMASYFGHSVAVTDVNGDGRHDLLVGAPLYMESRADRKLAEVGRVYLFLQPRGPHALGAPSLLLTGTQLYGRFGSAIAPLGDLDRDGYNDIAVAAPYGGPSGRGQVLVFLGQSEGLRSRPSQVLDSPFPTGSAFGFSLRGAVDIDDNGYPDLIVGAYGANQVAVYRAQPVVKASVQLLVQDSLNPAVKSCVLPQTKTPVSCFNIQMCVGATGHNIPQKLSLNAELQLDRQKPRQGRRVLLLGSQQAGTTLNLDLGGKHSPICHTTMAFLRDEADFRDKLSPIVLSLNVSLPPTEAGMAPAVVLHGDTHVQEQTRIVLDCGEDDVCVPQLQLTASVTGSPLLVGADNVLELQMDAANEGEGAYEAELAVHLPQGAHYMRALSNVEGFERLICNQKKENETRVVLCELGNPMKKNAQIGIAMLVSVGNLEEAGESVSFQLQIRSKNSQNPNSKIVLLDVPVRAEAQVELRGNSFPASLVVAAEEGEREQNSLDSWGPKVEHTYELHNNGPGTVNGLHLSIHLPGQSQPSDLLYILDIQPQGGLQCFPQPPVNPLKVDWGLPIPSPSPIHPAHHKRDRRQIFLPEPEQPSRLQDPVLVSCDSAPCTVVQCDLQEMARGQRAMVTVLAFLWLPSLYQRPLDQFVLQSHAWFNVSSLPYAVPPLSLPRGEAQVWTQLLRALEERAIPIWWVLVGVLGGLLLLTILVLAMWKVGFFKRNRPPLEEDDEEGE
# UniProt Q86X29, sequence (Q86X29 whole entry, looked up): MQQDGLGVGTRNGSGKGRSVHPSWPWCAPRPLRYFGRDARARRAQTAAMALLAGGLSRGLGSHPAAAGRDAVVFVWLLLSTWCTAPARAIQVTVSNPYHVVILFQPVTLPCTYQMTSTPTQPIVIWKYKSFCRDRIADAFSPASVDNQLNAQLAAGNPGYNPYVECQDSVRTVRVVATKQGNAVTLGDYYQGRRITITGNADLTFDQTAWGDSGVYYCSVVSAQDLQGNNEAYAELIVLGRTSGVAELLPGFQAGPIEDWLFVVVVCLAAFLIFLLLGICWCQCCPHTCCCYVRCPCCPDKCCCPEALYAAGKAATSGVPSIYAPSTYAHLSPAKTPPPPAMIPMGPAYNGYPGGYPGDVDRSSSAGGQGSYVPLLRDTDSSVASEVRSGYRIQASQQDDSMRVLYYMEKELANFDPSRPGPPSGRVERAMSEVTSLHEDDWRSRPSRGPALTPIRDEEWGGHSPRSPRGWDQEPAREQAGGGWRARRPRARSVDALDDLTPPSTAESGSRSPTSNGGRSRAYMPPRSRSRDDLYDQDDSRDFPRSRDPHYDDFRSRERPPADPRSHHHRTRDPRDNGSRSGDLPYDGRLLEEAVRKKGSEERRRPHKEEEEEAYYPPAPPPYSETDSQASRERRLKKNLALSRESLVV
# UniProt P17936, sequence (P17936 whole entry, looked up): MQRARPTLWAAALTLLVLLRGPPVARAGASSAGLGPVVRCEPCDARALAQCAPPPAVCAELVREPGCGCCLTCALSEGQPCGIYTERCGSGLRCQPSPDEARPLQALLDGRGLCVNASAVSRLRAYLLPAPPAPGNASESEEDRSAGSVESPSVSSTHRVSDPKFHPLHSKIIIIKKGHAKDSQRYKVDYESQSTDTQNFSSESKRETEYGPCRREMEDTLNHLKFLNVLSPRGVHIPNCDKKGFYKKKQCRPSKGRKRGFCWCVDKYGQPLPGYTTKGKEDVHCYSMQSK
# UniProt P07948, sequence (P07948 whole entry, looked up): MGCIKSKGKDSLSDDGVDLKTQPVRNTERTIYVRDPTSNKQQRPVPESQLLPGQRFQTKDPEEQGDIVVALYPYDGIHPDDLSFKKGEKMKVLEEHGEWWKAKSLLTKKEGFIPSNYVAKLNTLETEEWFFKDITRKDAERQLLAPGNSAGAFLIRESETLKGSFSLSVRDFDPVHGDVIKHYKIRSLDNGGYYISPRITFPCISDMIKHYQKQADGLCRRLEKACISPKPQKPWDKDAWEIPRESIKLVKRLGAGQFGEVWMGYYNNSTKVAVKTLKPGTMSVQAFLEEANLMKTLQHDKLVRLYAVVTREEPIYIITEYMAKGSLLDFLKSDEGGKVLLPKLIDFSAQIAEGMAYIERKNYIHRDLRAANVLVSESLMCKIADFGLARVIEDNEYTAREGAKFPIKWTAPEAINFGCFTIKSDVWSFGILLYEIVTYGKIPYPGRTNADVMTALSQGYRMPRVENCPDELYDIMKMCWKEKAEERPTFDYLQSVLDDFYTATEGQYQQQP
# UniProt O95279, sequence (O95279 whole entry, looked up): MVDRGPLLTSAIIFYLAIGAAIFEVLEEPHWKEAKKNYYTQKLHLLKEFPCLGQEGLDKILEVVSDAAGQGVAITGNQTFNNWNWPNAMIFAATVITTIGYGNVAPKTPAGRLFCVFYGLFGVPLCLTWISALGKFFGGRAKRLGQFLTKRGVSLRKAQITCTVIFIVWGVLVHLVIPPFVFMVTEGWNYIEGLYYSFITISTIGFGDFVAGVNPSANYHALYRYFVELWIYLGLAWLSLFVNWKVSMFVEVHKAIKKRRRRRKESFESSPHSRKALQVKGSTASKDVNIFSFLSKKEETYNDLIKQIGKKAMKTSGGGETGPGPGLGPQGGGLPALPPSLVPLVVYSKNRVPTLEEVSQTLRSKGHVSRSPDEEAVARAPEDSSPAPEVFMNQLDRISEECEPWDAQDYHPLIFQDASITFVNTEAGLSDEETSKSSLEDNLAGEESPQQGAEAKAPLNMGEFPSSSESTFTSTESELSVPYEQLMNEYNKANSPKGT
# UniProt O15243, sequence (O15243 whole entry, looked up): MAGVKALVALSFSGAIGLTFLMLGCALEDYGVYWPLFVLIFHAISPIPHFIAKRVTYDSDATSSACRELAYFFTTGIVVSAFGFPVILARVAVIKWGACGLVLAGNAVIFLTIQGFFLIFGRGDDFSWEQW
Target,log2 fold change [1],log2 fold change [2],log2 fold change [3],log2 fold change [4],log2 fold change [5]
MIF (UniProt P14174),-0.101,0.016,0.015,-0.083,0.004
MED7 (UniProt O43513),-0.049,0.029,0.017,0.016,0.076
MAP4K4 isoform 3 (UniProt O95819),0.009,0.032,0.044,0.04,0.264 (active)
MCCC2 (UniProt Q9HCC0),0.029,0.038,-0.027,-0.022,0.026
LARP4B (UniProt Q92615),-0.003,-0.013,0,0.081,-0.014
MELK (UniProt Q14680),0.044,-0.057,,0.197,-0.057
LMNA isoform 2 (UniProt P02545),,,,-0.033,
MCM10 (UniProt Q7L590),-0.04,,0.204,0.032,
IKZF1 (UniProt R9R4D9),,0.08,,0.039,-0.159
IP6K1 (UniProt Q92551),0.053,0.059,,0.194,-0.135
MAPK11 (UniProt Q15759),,,,-0.014,
LSR isoform 3 (UniProt Q86X29),,-0.073,,-0.067,-0.101
LSR (UniProt M0QZL9),,,0.054,,
LUM (UniProt P51884),,-0.05,0.087,0.144,0.143
ITGA2B (UniProt P08514),,0.022,0.112,0.029,-0.043
KIZ (UniProt Q2M2Z5),,-0.082,,,0.453
MAN2B2 (UniProt Q9Y2E5),0.097,,0.096,0.074,
ITPRID2 (UniProt P28290),,,0.106,,
LRRCC1 (UniProt Q9C099),,,,0.046,
MAGED1 isoform 2 (UniProt Q9Y5V3),,0.031,0.148,,-0.01
MCOLN3 (UniProt Q8TDD5),-0.075,,,0.039,
IGFBP6 (UniProt P24592),,0.018,0.011,,0.01

Target,log2 fold change [1],log2 fold change [2],log2 fold change [3],log2 fold change [4],log2 fold change [5]
MAP3K20 isoform 2 (UniProt Q9NYL2),,,,-0.033,
LEPROT (UniProt O15243),,-0.022,,-0.235,0.112
ING5 (UniProt Q8WYH8),,0.051,,0.036,-0.037
MFSD12 isoform 3 (UniProt Q6NUT3),,0.026,,-0.129,0.135
MED17 (UniProt Q9NVC6),,-0.031,0.038,0.032,-0.011
MGRN1 isoform 2 (UniProt O60291),-0.088,-0.004,,0.036,0.086
MAP2K5 (UniProt Q13163),,0.053,,,-0.034
LYN isoform 2 (UniProt P07948),,0.018,-0.097,,0.033
MAPRE3 isoform 2 (UniProt Q9UPY8),,0.033,,0.279,0.017
MED12 isoform 2 (UniProt Q93074),-0.002,,,-0.434,
IGFBP3 isoform 2 (UniProt P17936),,-0.081,0.034,-0.083,0.057
INTS5 (UniProt Q6P9B9),-0.091,,0.052,0.065,
KIF13A isoform 4 (UniProt Q9H1H9),,0.031,,,-0.367
IL10RB (UniProt Q08334),-0.081,,-0.149,0.029,
MAP4K4 isoform 6 (UniProt O95819),,0.177,0.049,-0.037,0.076
KIF1B isoform 3 (UniProt O60333),,,-0.246,,
MAML1 (UniProt Q92585),,0.018,0.15,,0.077
LRRFIP1 isoform 4 (UniProt Q32MZ4),,-0.204,,,0.009
MFAP3 (UniProt P55082),0.007,,0.25,-0.155,
MAP4K2 (UniProt Q12851),-0.08,0.063,,-0.057,0
KCNK5 (UniProt O95279),-0.028,0.114,,,-0.054
"LRBA, A0A494BZW2",0.002,0.048,,0.113,0.014
